# According to PubChem BioAssay (EPA / NIEHS):
# Records with an inconclusive call do not appear. The source made the active and inactive calls. Rule for the calls, unless noted: active = hit-call score of the fitted dose curve at least 0.9, where 1 is the maximum; inactive = score below 0.9.
# Biological target: human Retinoic Acid Receptor beta (RARb), RARB (gene 5915) (UniProt P10826)
# Test: ATG_RARb_TRANS: Attagene TRANS-FACTORIAL HepG2 Assay for human Retinoic Acid Receptor beta (AID 2283004; active = hit-call score of the fitted dose curve at least 0.9, where 1 is the maximum)
# Conditions: not given
# Procedure, shortened: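 Transient transfection of HepG2 with multiple reporter units → chemical dosing, 24 h → total RNA isolation → RT with oligo(dT) → reporter-specific PCR, 6-FAM primer extension, HpaI digest → capillary electrophoresis. Positive direction vs DMSO control.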
# Chain of human Retinoic Acid Receptor beta (RARb), RARB (gene 5915) (P10826 whole entry, looked up): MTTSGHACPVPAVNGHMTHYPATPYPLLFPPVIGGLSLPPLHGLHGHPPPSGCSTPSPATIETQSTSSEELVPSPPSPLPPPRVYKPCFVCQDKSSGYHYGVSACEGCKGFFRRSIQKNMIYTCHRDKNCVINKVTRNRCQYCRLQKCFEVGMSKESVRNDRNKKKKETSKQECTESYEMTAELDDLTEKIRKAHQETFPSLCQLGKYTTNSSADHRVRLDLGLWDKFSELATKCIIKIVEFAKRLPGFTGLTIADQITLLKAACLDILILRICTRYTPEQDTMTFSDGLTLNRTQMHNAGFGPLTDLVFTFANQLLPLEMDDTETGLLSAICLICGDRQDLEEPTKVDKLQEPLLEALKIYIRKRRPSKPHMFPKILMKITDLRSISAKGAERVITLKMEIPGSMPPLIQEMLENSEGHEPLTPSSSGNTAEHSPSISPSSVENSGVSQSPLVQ
row,Compound,outcome
1,COCCOC[C@H](CC1(C(=O)NC2CCC(C(=O)O)CC2)CCCC1)C(=O)Oc1ccc2c(c1)CCC2 (some centres undefined),inactive
2,CN1CCCC1=O,inactive
3,CCOC(=O)CCC(=O)OCC,inactive
4,CC=Cc1ccc(O)c(OC)c1,inactive
5,CC1=C(/C=C/C(C)=C/C=C/C(C)=C/CO)C(C)(C)CCC1,inactive
6,NCCO,inactive
7,CC(=O)OCCOCCOCCOC(C)=O,inactive
8,CCCCCCCCCCCCCCCC,inactive

# Biological target: Retinoic acid receptor alpha (Homo sapiens) (UniProt P10276)
# Sequence (P10276 whole entry, looked up): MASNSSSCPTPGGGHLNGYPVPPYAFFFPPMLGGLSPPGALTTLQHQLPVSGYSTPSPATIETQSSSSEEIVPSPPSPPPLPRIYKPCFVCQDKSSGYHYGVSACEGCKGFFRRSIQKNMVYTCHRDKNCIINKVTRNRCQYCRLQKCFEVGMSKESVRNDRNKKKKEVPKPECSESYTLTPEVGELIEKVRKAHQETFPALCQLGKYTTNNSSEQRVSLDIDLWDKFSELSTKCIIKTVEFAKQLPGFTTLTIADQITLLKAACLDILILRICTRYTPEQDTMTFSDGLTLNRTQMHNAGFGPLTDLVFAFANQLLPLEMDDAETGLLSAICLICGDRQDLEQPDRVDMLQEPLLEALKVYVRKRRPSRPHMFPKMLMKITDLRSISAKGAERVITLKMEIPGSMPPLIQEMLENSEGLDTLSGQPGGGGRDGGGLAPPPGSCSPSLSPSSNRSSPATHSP
# Test: ATG_RARa_TRANS: Attagene TRANS-FACTORIAL HepG2 Assay for human Retinoic Acid Receptor alpha (RARa) (AID 2283005; active = hit-call score of the fitted dose curve at least 0.9, where 1 is the maximum;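 for AC50: potency for increased reporter signal meaning RARa activation over DMSO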)
# Conditions: not given
# Procedure, shortened: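 HepG2 transiently transfected with multiplex GAL4-UAS reporter units including a human RARa–GAL4 chimera; 24 h compound exposure. Reporter mRNA quantified by RT-PCR, 6-FAM labeling and capillary electrophoresis; gain of signal versus DMSO.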
Compound,outcome,AC50
CN1CCCC1=O,inactive,
CC1=C(/C=C/C(C)=C/C=C/C(C)=C/CO)C(C)(C)CCC1,,0.073 µM (active)
NCCO,inactive,
COc1cc(/C=C/C(=O)CC(=O)/C=C/c2ccc(O)c(OC)c2)ccc1O,inactive,
CC(=O)OCCOCCOCCOC(C)=O,inactive,
Cc1c(C(=O)O)c(O)cc2c1C(=O)c1c(O)c([C@@H]3O[C@H](CO)[C@@H](O)[C@H](O)[C@H]3O)c(O)c(O)c1C2=O,inactive,
CCCCCCCCCCCCCCCC,inactive,
FC(F)(F)C(F)(F)C(F)(F)C(F)(F)C(F)(F)C(F)(F)CCI,inactive,

# Read-out: not listed separately
# Test: BSK_3C_Proliferation: Cell Proliferation Assessment in the BioMAP Diversity Plus: 3C Assay (AID 2283006);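 for AC50: potency may reflect either rise or fall in cell number versus DMSO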
# Conditions: primary human endothelial cells (HUVEC)
# Procedure, shortened: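 Subconfluent HUVEC (3C system) cultured with chemical; relative cell number read at 48 h by sulforhodamine B total-protein staining (0.1% SRB after 10% TCA fixation, 560 nm). Bidirectional fit relative to DMSO.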
Compound,outcome,AC50
COc1cc(S(=O)(=O)O)c(C)cc1N=Nc1c(O)ccc2cc(S(=O)(=O)O)ccc12,inactive,
COCCOC[C@H](CC1(C(=O)NC2CCC(C(=O)O)CC2)CCCC1)C(=O)Oc1ccc2c(c1)CCC2 (some centres undefined),inactive,
CN1CCCC1=O,inactive,
COc1ccc(S(=O)(=O)N2C(=O)[C@@](c3ccccc3OC)(N3C[C@H](O)C[C@H]3C(=O)N(C)C)c3cc(Cl)ccc32)c(OC)c1,,28.7 µM (active)
CCOC(=O)CCC(=O)OCC,inactive,
COc1ccc2c(c1)c(CC(=O)O)c(C)n2C(=O)c1ccc(Cl)cc1,inactive,
NS(=O)(=O)c1cc2c(cc1Cl)NCNS2(=O)=O,inactive,
CCCCCCCCCCCCCO,,14.9 µM (active)
CC=Cc1ccc(O)c(OC)c1,inactive,
Cc1ccc(Cl)cc1,inactive,
CCCc1cc(=O)[nH]c(=S)[nH]1,inactive,
Cc1ccc(N(C)C)cc1,inactive,
CCOc1ccc2c(c1)C(C)=CC(C)(C)N2,inactive,
CC1=C(/C=C/C(C)=C/C=C/C(C)=C/CO)C(C)(C)CCC1,,27.6 µM (active)
NCCO,inactive,
CNC(=O)[C@H]1O[C@@H](n2cnc3c(NCc4cc(Cl)ccc4OCc4cc(C)no4)ncnc32)[C@H](O)[C@@H]1N,inactive,
O=c1[nH]cc(F)c(=O)[nH]1,,7.81 µM (active)
O=C(O)Cc1ccccc1Nc1c(Cl)cccc1Cl,inactive,
CCCCc1ccc2c(n1)[C@@H](c1ccc(OC)cc1C[C@H](C)C(=O)O)[C@H](C(=O)O)[C@H]2c1ccc2c(c1)OCO2,inactive,
CC(=O)OCCOCCOCCOC(C)=O,inactive,
Cc1c(C(=O)O)c(O)cc2c1C(=O)c1c(O)c([C@@H]3O[C@H](CO)[C@@H](O)[C@H](O)[C@H]3O)c(O)c(O)c1C2=O,inactive,
CC(=O)OC/C=C(\C)CCC=C(C)C,inactive,
CCCCCCCCCCCCCCCC,inactive,
Cc1ccccc1Cl,inactive,
C=CCc1ccc(O)c(OC)c1,inactive,
Cc1cc(NC(=O)C(=O)O)cc(C)c1Oc1ccc(O)c2c1CCC2,inactive,
CC(=O)C(C)=CC1C(C)=CCCC1(C)C (centres undefined),inactive,
FC(F)(F)C(F)(F)C(F)(F)C(F)(F)C(F)(F)C(F)(F)CCI,inactive,
